# Test results as given in ChEMBL document CHEMBL3988442, “University of Dundee, Small-Polar-MMV Screening Library” (2021).
# Hit rate of the full screen: of about 48,000 compounds, about 13,000 (27%) showed an effect of 50% or more. The list shows a part of the results.
# Tested on: Wolbachia pipientis
# Test: Anti-Wolbachia Cell-Based Screen
# Assay type: functional
# Set-up: scale not given: in the data most compounds retested in dose-response had high values
# Details: 5 µM
row,SMILES,Percent Effect
1,CN1CCN(C2CCN(C(=O)CCC3CCCC3)CC2)CC1.O=C(O)C(=O)O,6.776%
2,Cc1ccc(C(=O)O)cc1-c1cccc2c1CCNC2,128.8%
3,O=C(Cc1cccs1)NCC1COCc2c(-c3ccoc3)nnn2C1 (centres undefined),-2.287%
4,Cc1ccc(CN2C[C@@H]3COC[C@H](NS(C)(=O)=O)[C@@H]3C2)s1.O=C(O)C(F)(F)F,111.5%
5,CN(C(=O)Cc1c[nH]c2ccccc12)C1CCN(c2ccccn2)CC1,-5.005%
6,CN(C)CCN1CCN(C)C2(CCN(c3nccs3)CC2)C1=O,-6.968%
7,Cc1ccc(N2CCCC(NCc3ccccn3)C2)nn1 (centres undefined),95.9%
8,CCN(C(=O)CN1CCN(CC(C)O)CC1)C1=CCCCC1 (centres undefined),-11.46%
9,COC(=O)CN(Cc1ccccc1C)C(=O)CCCNC(=O)C1CC1,-13.3%
10,O=C(CC(F)(F)F)N1C[C@@H]2CC[C@H](C1)N(Cc1ccccc1)C2=O,-3.015%
11,Cc1ccc(N2C[C@H]3CCC[C@@H](CN4CCOCC4)[C@H]3C2)nn1.O=C(O)C(F)(F)F,7.309%
12,O=C(NCCN1CCOCC1)c1ccc(-c2ccc(F)cc2)nc1O,-1.382%
13,CCO[C@@H]1CN(S(=O)(=O)c2cn(C)cn2)[C@@H]2CCCO[C@@H]21.O=C(O)C(F)(F)F,-6.587%
14,CC(=O)N1CCN(Cc2ccco2)CC2(CC(=O)N(C)C2)C1.O=C(O)C(F)(F)F (centres undefined),97.89%
15,CCc1nc(CNc2ccc(-c3nc(C4CC4)no3)cn2)no1,-0.6483%
16,Cn1cc(C2CCCN2C(=O)CCCOc2ccc(F)cc2F)cn1 (centres undefined),6.494%
17,O=C(NC1CCC1)[C@H]1C[C@@H]2[C@@H](C1)OCCN2CC1CC1.O=C(O)C(F)(F)F,-6.466%
18,CC(C)c1nc(CN(C)C(=O)CNS(=O)(=O)c2cccs2)cs1,-16.12%
19,Cn1ccc(C(=O)NC2CCC23CCN(Cc2cnn(C)c2)CC3)c1.O=C(O)C(F)(F)F (centres undefined),118.5%
20,CCCN1CCC(c2cc(CCOc3ccc(C(F)(F)F)cc3)[nH]n2)C1 (centres undefined),115.7%
21,O=C(c1ccccc1)N1CC(C(=O)N2CCOCC2)C2(CCOCC2)C1 (centres undefined),-41.49%
22,Cc1cc(NC(=O)Cn2nc(C)c(C#N)c2N)ccc1Br,-7.247%
23,Cc1cc(C)n(CCCN(C)C(=O)CN2CC3(CCNCC3)OC2=O)n1,-7.554%
24,COCCN1CCCC(c2ncc(C(=O)N(C)C)c(C)n2)C1 (centres undefined),128.7%
